Tau fibril FP = inhibitors of human tau fibril formation; P10636; K18 P301L tau heparin fibrillization, Alexa594 FP, 6 h; Potency, µM (top dose mostly 57.7 µM), for the others: at the highest dose activity, negative = inhibition, actives largely listed as inhibitors; actives 0.39% (n = 280,000); AID 1468; also: potency is read from the fitted curve at half-maximal effect; nearly all actives have a fitted effect of over 55% in size
Target sequence (P10636 561-689 P618L limits assumed): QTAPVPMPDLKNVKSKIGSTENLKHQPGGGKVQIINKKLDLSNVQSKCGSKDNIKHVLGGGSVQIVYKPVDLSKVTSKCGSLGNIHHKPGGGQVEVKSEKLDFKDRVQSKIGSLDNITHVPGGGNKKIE
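Steps: dispense K18 P301L tau (15 uM plus 0.24 uM Alexa 594 tracer, final) in pH 7 sodium acetate; add compound; add heparin (20 uM final); incubate 6 hr, 37 C; add ThT (30 uM final); after 1 hr ambient, read FP.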
Coupling enz = coupling enzyme interference in Giardia aldolase counter-screen | activity change, negative = inhibition, % at 58.2 µM, hits read low | actives 0.67% (n = 290,000) | coupling enzyme system counterscreen, AmpLite Red fluorescence; in the data active = activity change below about -30%
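First, compound is pin-transferred into glyceraldehyde-3-phosphate coupling-enzyme reagent at 57.5 uM final and held 10 min at RT. Next, substrate, coupling system and AmpLite Red are added. After 20 min RT, fluorescence (525/598 nm) is read.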
Tau fluor cs = counter-screen for tau fibril formation inhibitors | actives 0.93% (n = 280,000) | tau K18 P301L Alexa594 fluorescence, heparin fibrillization | Potency, µM (titrated, usually from 57.7 µM), for the others: top-dose activity change, negative = decrease; also: potency is read from the fitted curve at half-maximal effect; nearly all actives have a fitted effect of over 55% in size
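Human K18 P301L tau (15 uM unlabeled plus 0.24 uM Alexa 594-labeled, final) in 100 mM sodium acetate pH 7 was mixed with compound and 20 uM heparin and incubated 6 hr at 37 C.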
Tau ThT inhib = inhibitors of human tau fibril formation, thioflavin T binding. P10636. recombinant tau K18 P301L (four-repeat tau fragment), heparin-induced fibrillization, ThT fluorescence. Potency, µM (top dose mostly 57.4 µM), for the others: at the highest dose activity, negative = inhibition, most hits filed as inhibitors. actives 2.1% (n = 270,000). AID 1460; also: potency is read from the fitted curve at half-maximal effect; nearly all actives have a fitted effect of over 55% in size
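Recombinant human tau K18 fragment […] carrying P301L, 15 uM unlabeled plus 0.24 uM Alexa 594-labeled, was fibrillized with 20 uM heparin in 100 mM sodium acetate pH 7 for 6 hr at 37 C; 30 uM ThT fluorescence read after 1 hr.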
Active calls of the source: *; ? = inconclusive; · = no result given; ! = not active in a repeat; [ ] = another dose, or the depositor's remark. The list is not random: actives were taken first. Their share in the collection is about 2.7%. Unless noted, calls follow the shape of the dose curve; as a rule, active = well fitted curve in the direction sought with a large enough effect; inconclusive = small, poorly fitted or top-dose-only effect, or another doubt; inactive = no such curve, though single readings can be large; an effect the other way counts as inactive or inconclusive. % is scaled to controls: 0 for no effect and ±100 for the full control effect.

SMILES | Tau fibril FP | Coupling enz | Tau fluor cs | Tau ThT inhib
C=C(C)COc1ccc(-c2ncncc2Oc2ccc(OC)cc2)c(O)c1 | 3% | -14 | -10% | -9%
CCOc1ccccc1NC(=O)c1nn(-c2ccc(C)cc2)c(=O)n(C)c1=O | 2% | · | 9% | 6%
Cc1c(NC(=O)Cc2ccc(F)cc2)cccc1-c1nc2cccnc2s1 | ? | · | 20µM*[quencher] | 8%
COc1ccc(C(C(=O)NC(C)(C)C)N(CCc2ccccc2)C(=O)CCC(=O)Nc2cc(C)on2)cc1 (configuration not stated) | · | 0 | · | ·
CCOC(=O)N1CCc2c(sc3c2C(=O)NC(c2ccc(N(C)C)cc2)N3)C1 (configuration not stated) | -19% | · | -15% | 0.89µM*
COc1ccccc1N1CCN(/N=C/C=C/c2ccccc2[N+](=O)[O-])CC1 | 12% | 0 | ? | 14µM*
O=C1C(NS(=O)(=O)c2ccc(Br)cc2)=C(N2CCCCC2)C(=O)c2ccccc21 | · | -26 | · | ·
CCN(CC)c1ccc(N=Nc2ncn[nH]2)cc1 | 0% | -9 | -6% | 13µM*
Cc1cc(-c2ccccc2)nc2c(Br)c(=O)[nH]n12 | ? | 6 | -17% | 10µM*
Cc1ccccc1NC1=C/C(=N\S(=O)(=O)c2cccs2)c2ccccc2C1=O | -11% | -46* | ? | 8.9µM*
COc1ccc(N=Nc2c(C)n[nH]c2C)cc1 | · | 3 | · | ·
O=C(NC(=S)NNC(=O)c1ccccc1O)c1ccco1 | 5% | -1 | -15% | ?
CCCCNC(=O)c1ccc2c(c1)NC(=O)C(CS(=O)(=O)Cc1ccc(C)cc1)N2 (configuration not stated) | -10% | · | -7% | -12%
CCN(CC)c1ccc(/C=N/O)cc1 | 1% | -1 | -10% | -12%
CCc1ccc(/C=C/C(=O)c2cc(Br)ccc(=O)c2O)cc1 | ? | 0 | ? | 16µM*
CCN(CC)C(=O)c1cnn(-c2ccc(F)cc2)c1-n1cccc1 | -3% | · | 4% | 10%
Cc1ccc2c(c1)c1ccc3c(c1n2C)C(=O)C=CC3=O | ? | -12 | 0.89µM*[quencher] | ·
CCOC(=O)N/N=C/c1cn(CCCOc2ccc(C)cc2)c2ccccc12 | 11% | -1 | ? | ?
O=C(Nc1ccc(Cl)cc1)c1cc2c(-c3ccccc3)nn(-c3ccccc3)c2s1 | 25µM* | · | -27% | 11%
CC(C)(C)NS(=O)(=O)c1ccc2[nH]c3c(c2c1)CCCCC3 | · | 6 | · | ·
COC(=O)CCCC1=CC2=CC(=O)C(C)(OC(=O)c3cccs3)C(=O)C2=CN1Cc1ccccc1 (configuration not stated) | ? | -13 | -5%[11.6 µM] | 13µM*!
COc1ccc(C(=O)NCCNc2ccc([N+](=O)[O-])cc2)cc1 | 10% | -2 | -4% | ?
O=C(Nc1cccnc1)c1cn(-c2ccccc2)nc1-c1cccs1 | 28µM* | -1 | 18µM*[quencher] | 7%
COc1ccc(-c2cc(-c3cc(C)ccc3O)[nH]n2)cc1 | ? | -4 | 16µM*[quencher] | ?
COc1ccc(NC(=O)N2CCc3nc(COc4ccccc4)c4c(c3C2)CO[C@@H](C)C4)cc1 | 8%[11.6 µM] | 3 | -19%[11.6 µM] | ?
SMILES | Tau fibril FP | Coupling enz | Tau fluor cs | Tau ThT inhib
CC(C)c1ccc(S(=O)(=O)/N=C2/C=CC(=O)c3ccccc32)cc1 | ? | -53* | ? | 28µM*
Cc1ccc(N(CC(=O)NC(C)C)C(=O)CCC(=O)Nc2nccs2)c(C)c1 | · | -1 | · | ·
O=C(CSCc1cc(=O)c2ccccc2[nH]1)Nc1cccc(C(F)(F)F)c1 | 0% | · | -4% | -1%
Nc1ccc(-c2nc3ccc(-c4nc5ccccc5o4)cc3[nH]2)cc1 | 2% | -2 | 16µM*[quencher] | 8.9µM*
Nc1cc(N2CCOCC2)c(Cl)cc1[N+](=O)[O-] | 4% | -1 | 5% | ?
O=C1c2cccc([N+](=O)[O-])c2C(=O)N1CCO | -3% | 2 | -5% | -5%
COc1cc(/C=N\NC(=O)CN2CCOCC2)ccc1OCC(=O)Nc1ccc(C)c(C)c1 | -8% | 4 | -11% | ?
CCc1ccc(Nc2ccc(C(N)=O)cc2[N+](=O)[O-])cc1 | 12% | 2 | ? | 13µM*
CS(=O)(=O)N1CCN(c2ccc(NC(=O)C(c3ccccc3)c3ccccc3)cc2)CC1 | 12% | 0 | ? | -19%
COc1ccc(Nc2nc(C)cc(C)c2C(N)=O)c(OC)c1 | ? | -40* | -19% | ?
CCc1cccc(NC(=O)c2sc3nc[nH]c(=O)c3c2C)c1 | ? | · | ? | -12%
CN(C)c1ccc(N=Nc2ccccc2C(=O)OCC(=O)NCC2CCCCC2)cc1 | ? | 4 | 14% | 1.8µM*
COc1ccc(NS(=O)(=O)c2ccc3[nH]c4c(c3c2)CCCC4)c(OC)c1 | 15% | · | 16µM*[quencher] | -7%
CCc1cc(SC#N)cc(C)c1N | ? | 0 | -24% | 14µM*
Cc1nnc(N/N=C/c2ccc([N+](=O)[O-])cc2)n1N | -29% | -45* | -11% | ?
Cc1ccc(S(=O)(=O)/N=C/c2c(O)ccc3ccccc23)cc1 | · | -32* | · | ·
CCN(CC)S(=O)(=O)c1ccc(NC(=O)Nc2cccc(C(F)(F)F)c2)cc1 | 7.9µM* | -5 | ? | -4%
O=C1/C(=C/c2cccc(Cl)c2)CSc2sccc21 | -2% | 3 | -29% | -17%
O=C1C(NS(=O)(=O)c2ccccc2)=C(N2CCN(c3ccc(F)cc3)CC2)C(=O)c2ccccc21 | -12% | -21 | 10µM*[quencher] | 6.3µM*
O=C(NC1CCCCCC1)C1CCN(C(=O)N2CCOc3ccccc32)CC1 | ? | · | 7.1µM*[quencher] | 11%
Cc1cc(NC(=S)N(CCCN2CCN(C)CC2)Cc2ccco2)ccc1Cl | 4% | -3 | 0% | 1%
COc1cc(/C=N/Nc2ccc(S(N)(=O)=O)cc2[N+](=O)[O-])cc(OC)c1O | 8% | -2 | ? | 1.8µM*
CC(=O)OCC1OC(c2ccc(C(C)=O)cc2)C=CC1OC(C)=O (configuration not stated) | -6%[11.6 µM] | 1 | -5%[11.6 µM] | -15%[11.5 µM]
COc1ccccc1Nc1ccc(N)cc1 | ? | -6 | ? | 16µM*
CC/C(=N\Nc1ccc([N+](=O)[O-])cc1)c1ccccc1 | -10% | 2 | ? | 2µM*
O=C(Nc1ccc(N2CCCC2)cc1)C(Cl)c1ccccc1 (configuration not stated) | 32µM* | -12 | ? | 25µM*
Nc1ccccc1Nc1ccccc1 | 1% | 0 | -29% | ?
Cc1cccc(NC(=O)Cn2nnc(C(=O)Nc3ccccc3Br)c2N)c1C | -16% | · | -2% | 2%

Screens (PubChem)
